28 compounds from PubChem BioAssay (Tox21) can be followed below.

Structures are written as SMILES. “And” between values parts separate entries of the source, which are not always exact repeats. Equal values may be shown once. Inconclusive results are not listed. Where a structure was tested more than once in an assay, its records may differ in their call. The source made the active and inactive calls. The call rests on the fitted dose curve; in most records, active means well fitted curve in the direction sought with a large enough effect in the repeat runs; inconclusive means weak or mixed curves; inactive means no such curve, though single readings can be large; an effect the other way counts as inactive or inconclusive.

The target of assay [1] is Cytochrome P450 2C19 (Homo sapiens) (UniProt P33261). Put plainly: Cytochrome P450 Family 2 Subfamily C Member 19 (CYP2C19) small molecule antagonists: luciferase reporter qHTS assay (AID 1671197). Further: nearly all actives have a fitted effect of over 65% in size. Further: potency means the concentration at half of the fitted maximal effect. On activity change, negative = inhibition: series mostly up to about 120 µM. In short, it runs like this:
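Relative luminescence units recorded 20 min after the detection reagent stopped a 1 h, 37C CYP2C19 reaction on proluciferin substrate, which was started by NADPH regeneration following 10 min room-temperature compound preincubation; ketoconazole positive control.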
On the technique in general: In a reporter assay the amount or activity of a reporter protein is the signal.

Assay [2] addresses Cytochrome P450 1A2 (Homo sapiens) (UniProt P05177). Nature of the assay: Cytochrome P450 Family 1 Subfamily A Member 2 (CYP1A2) small molecule antagonists: luciferase reporter qHTS assay (AID 1671199). Further: nearly all actives have a fitted effect of over 50% in size. Further: potency means the concentration at half of the fitted maximal effect. On activity change, negative = inhibition: series mostly up to about 120 µM. The method, boiled down: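 CYP1A2 turnover of a luminogenic substrate was quantified after 1 h with NADPH regeneration at room temperature. Furafylline served as positive control.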

Assay [3] concerns the target Voltage-gated inwardly rectifying potassium channel KCNH2 (Homo sapiens) (UniProt Q12809). Put plainly: Human Ether-a-go-go-Related Gene (hERG) channel small molecule antagonists: fluorescence cell-based qHTS assay (AID 1671200).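 Further: hERG-expressing U2OS cells given a thallium stimulus after FluxOR II dye loading; series mostly up to about 77 µM; nearly all actives have a fitted effect of over 50% in size.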 In short, it runs like this: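 Thallium served as the potassium surrogate; its influx into dye-loaded U2OS cells carrying the channel was measured by fluorescence over 2 min.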
On the technique in general: hERG is a cardiac potassium channel; its block is linked to QT prolongation.

Assay [4] has as its target Cytochrome P450 3A4 (Homo sapiens) (UniProt P08684). Put plainly: Cytochrome P450 Family 3 Subfamily A Member 4 (CYP3A4) small molecule antagonists: luciferase reporter qHTS assay (AID 1671201). Further: nearly all actives have a fitted effect of over 50% in size. Further: potency means the concentration at half of the fitted maximal effect. On activity change, negative = inhibition: series mostly up to about 120 µM. The method, boiled down:
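Relative luminescence units after 20 min with luciferin detection reagent served as read-out. Beforehand, CYP3A4 turned over a proluciferin substrate for 1 h at room temperature with NADPH regeneration, following 10 min compound preincubation.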

Assay [5] has as its target Cytochrome P450 2C9 (Homo sapiens) (UniProt P11712). Nature of the assay: Cytochrome P450 Family 2 Subfamily C Member 9 (CYP2C9) small molecule antagonists: luciferase reporter qHTS assay (AID 1671198). Further: nearly all actives have a fitted effect of over 50% in size. Further: potency means the concentration at half of the fitted maximal effect. On activity change, negative = inhibition: series mostly up to about 120 µM. The method, boiled down:
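Enzyme-substrate mix preincubated with compound 10 min at room temperature; reaction started with NADPH regeneration solution, 1 h 37C. Luminescent luciferin product read after 20 min detection reagent.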
On the % scale 0 is the no-effect control and ±100 the full control effect.

Chain of Voltage-gated inwardly rectifying potassium channel KCNH2 (Homo sapiens) (Q12809 whole entry, looked up): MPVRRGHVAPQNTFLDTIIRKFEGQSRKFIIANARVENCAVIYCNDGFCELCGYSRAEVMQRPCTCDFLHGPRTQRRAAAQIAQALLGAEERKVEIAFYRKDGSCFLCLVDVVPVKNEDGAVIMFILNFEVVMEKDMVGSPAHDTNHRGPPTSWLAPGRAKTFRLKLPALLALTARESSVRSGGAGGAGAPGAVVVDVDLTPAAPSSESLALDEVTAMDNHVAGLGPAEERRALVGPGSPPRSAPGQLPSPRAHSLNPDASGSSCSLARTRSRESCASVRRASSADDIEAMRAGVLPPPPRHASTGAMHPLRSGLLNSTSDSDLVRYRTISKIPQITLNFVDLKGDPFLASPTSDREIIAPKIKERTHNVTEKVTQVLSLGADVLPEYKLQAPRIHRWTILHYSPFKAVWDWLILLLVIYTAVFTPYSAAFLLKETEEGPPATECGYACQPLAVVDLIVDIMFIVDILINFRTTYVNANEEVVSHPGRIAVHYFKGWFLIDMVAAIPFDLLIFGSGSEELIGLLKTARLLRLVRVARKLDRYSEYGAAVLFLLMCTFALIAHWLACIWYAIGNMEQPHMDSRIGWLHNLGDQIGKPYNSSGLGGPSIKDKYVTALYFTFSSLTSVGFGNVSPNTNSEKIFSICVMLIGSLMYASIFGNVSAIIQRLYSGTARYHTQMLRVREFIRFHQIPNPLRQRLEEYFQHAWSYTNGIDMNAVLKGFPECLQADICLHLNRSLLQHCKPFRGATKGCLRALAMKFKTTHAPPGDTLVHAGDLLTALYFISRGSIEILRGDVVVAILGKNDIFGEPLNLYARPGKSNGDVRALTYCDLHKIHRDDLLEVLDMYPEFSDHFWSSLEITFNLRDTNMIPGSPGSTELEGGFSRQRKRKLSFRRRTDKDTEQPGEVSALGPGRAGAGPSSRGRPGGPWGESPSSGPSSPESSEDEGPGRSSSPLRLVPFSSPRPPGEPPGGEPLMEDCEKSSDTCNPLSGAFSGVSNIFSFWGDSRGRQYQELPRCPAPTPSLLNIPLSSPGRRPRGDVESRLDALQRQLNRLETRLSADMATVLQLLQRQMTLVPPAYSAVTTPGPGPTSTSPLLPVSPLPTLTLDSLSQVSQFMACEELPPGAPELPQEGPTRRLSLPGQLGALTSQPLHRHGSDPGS
Chain of Cytochrome P450 2C19 (Homo sapiens) (P33261 whole entry, looked up): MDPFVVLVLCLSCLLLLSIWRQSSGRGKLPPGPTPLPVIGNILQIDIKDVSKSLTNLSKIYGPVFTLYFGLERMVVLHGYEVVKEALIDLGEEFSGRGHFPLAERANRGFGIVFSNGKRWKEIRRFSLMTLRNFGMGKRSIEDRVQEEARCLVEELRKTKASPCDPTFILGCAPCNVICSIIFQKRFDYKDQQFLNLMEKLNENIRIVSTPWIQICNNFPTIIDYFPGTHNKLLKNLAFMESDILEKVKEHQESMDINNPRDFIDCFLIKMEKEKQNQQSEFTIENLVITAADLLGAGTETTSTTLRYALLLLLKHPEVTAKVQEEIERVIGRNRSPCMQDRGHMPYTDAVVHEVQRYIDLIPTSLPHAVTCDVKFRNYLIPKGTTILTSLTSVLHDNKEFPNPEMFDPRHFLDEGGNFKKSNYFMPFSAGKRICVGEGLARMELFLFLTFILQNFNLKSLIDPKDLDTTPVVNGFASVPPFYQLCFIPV
Chain of Cytochrome P450 1A2 (Homo sapiens) (P05177 whole entry, looked up): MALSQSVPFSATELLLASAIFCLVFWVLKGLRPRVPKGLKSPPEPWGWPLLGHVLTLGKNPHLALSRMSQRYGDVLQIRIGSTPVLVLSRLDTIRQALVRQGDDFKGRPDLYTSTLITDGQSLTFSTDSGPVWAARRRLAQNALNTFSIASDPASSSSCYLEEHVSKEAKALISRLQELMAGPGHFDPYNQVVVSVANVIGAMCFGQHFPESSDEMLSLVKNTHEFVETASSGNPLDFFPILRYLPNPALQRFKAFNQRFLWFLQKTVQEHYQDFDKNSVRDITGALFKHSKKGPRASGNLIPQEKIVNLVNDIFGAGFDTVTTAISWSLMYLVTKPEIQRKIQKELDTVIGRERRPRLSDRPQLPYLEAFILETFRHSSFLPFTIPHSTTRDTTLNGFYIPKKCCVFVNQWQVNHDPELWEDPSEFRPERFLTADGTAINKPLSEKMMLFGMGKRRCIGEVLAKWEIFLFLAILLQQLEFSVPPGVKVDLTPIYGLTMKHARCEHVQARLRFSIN
Chain of Cytochrome P450 2C9 (Homo sapiens) (P11712 whole entry, looked up): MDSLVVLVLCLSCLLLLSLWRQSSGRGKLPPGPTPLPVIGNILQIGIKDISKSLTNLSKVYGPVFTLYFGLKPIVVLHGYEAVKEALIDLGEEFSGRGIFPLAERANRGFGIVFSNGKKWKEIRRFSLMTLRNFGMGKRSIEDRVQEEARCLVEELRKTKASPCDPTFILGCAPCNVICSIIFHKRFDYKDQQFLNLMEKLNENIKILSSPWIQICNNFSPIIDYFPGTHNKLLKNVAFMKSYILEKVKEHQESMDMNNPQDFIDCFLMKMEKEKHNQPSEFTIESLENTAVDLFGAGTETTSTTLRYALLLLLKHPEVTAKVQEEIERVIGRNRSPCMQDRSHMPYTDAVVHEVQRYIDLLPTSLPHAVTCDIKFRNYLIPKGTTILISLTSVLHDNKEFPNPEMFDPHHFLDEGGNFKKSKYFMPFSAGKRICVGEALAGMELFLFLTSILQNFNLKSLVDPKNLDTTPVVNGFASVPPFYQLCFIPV
Chain of Cytochrome P450 3A4 (Homo sapiens) (P08684 whole entry, looked up): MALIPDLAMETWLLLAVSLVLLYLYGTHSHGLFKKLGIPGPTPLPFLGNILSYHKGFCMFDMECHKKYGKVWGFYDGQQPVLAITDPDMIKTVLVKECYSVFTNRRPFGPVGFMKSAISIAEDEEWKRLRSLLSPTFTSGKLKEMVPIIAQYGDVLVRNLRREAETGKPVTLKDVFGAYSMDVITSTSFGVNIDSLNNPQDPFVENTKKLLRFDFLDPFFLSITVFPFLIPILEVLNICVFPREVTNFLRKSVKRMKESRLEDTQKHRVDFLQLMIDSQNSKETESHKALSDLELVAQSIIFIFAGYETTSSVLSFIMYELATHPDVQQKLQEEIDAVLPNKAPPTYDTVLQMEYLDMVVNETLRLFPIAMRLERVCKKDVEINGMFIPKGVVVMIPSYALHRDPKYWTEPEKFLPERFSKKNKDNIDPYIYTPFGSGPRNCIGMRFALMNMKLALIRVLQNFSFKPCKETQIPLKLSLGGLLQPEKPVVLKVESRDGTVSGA

Take `COP(N)(=O)SC` (configuration not stated): the Potency in assay [1] is 39.3 µM (active) and inactive. In addition, the Potency entry in assay [2], in assay [3] and in assay [4] was “inactive” each time.

As for `CC1OC(C)OC(C)O1` (configuration not stated), the Potency entry in assay [1], in assay [5], in assay [3] and in assay [4] was “inactive” throughout.

With `OC(O)C(Cl)(Cl)Cl`, the Potency entry in assay [1], in assay [2], in assay [3] and in assay [4] was “inactive” in each case.

In the case of `c1cc2c3c(cccc3c1)CC2`, the Potency in assay [1] is 45.9 µM (active) and inactive. In addition, the Potency entry in assay [5], in assay [3] and in assay [4] was “inactive” throughout.

Turning to `COC(=O)NS(=O)(=O)c1ccc(N)cc1`, the Potency in assay [1] was 71.3 µM (active) and inactive. Further, the Potency result in assay [2], in assay [3] and in assay [4] was “inactive” in each case.

As to `c1ccc2c(c1)oc1ccccc12`, the Potency in assay [1] was 40.5 µM (active); in assay [5], 36.1 µM (active) and inactive; in assay [2], “inactive and 10 µM (active)”. The Potency result in assay [4] is “inactive”.

On to `C=CC(N)=O`, for which, in assay [5], the Potency result is “inactive”. The Potency in assay [2] is 35.7 µM (active) and inactive.

With `[O-][Cl+2]([O-])O`, the Potency entry in assay [1], in assay [5], in assay [2], in assay [3] and in assay [4] was “inactive” throughout.

For `CCN(CC)c1ccccc1`, the Potency result in assay [1], in assay [2], in assay [3] and in assay [4] was “inactive” each time. In assay [5], the Potency result was “inactive and 71 µM (active)”.

`C#CC(C)(C)NC(=O)c1cc(Cl)cc(Cl)c1`: the Potency is 8.04 µM (active) and 39.9 µM (active) in assay [1]; 71.7 µM (active) and inactive in assay [5]; 5.07 µM (active) and 15.9 µM (active) in assay [2]; 20.2 µM (active) and 35.6 µM (active) in assay [4]. Besides, the Potency entry in assay [3] was “inactive”.

Regarding `c1ccc(OP(Oc2ccccc2)Oc2ccccc2)cc1`, the Potency entry in assay [5], in assay [2], in assay [3] and in assay [4] was “inactive” in each case.

`O=[N+]([O-])c1ccccc1`: the Potency entry in assay [1], in assay [5], in assay [2], in assay [3] and in assay [4] was “inactive” throughout.

As for `Cc1cc(Cl)ccc1O`, the Potency in assay [2] is 30.8 µM (active) and 31.7 µM (active). For the same compound, the Potency entry in assay [3] and in assay [4] was “inactive” throughout.

As for `CC(C)OC(=O)Nc1cccc(Cl)c1`, the Potency in assay [1] was 24.8 µM (active) and 31.7 µM (active); in assay [5] it was 55.6 µM (active) and 71 µM (active); in assay [2], 9.89 µM (active) and 8.94 µM (active). Further, the Potency entry in assay [3] and in assay [4] was “inactive” throughout.

For `C#CCN(C)[C@H](C)Cc1ccccc1`, the Potency result in assay [5], in assay [3] and in assay [4] was “inactive” throughout. In addition, the Potency in assay [2] is 17.8 µM (active) and inactive.

`Clc1ccccc1Cl`: the Potency result in assay [1], in assay [5], in assay [2], in assay [3] and in assay [4] was “inactive” in each case.

On to `COC(=O)c1ccccc1N`, for which the Potency result in assay [1], in assay [3] and in assay [4] was “inactive” in each case. In addition, in assay [2], the Potency was 34.4 µM (active) and 39.9 µM (active).

On to `CCNc1nc(NC(C)C)nc(SC)n1`, for which the Potency entry in assay [5], in assay [3] and in assay [4] was “inactive” throughout. Besides, the Potency in assay [2] is 8.02 µM (active) and 11.2 µM (active).

Take `CCOP(OCC)OCC`: the Potency entry in assay [1], in assay [5], in assay [2], in assay [3] and in assay [4] was “inactive” in each case.

On to `CC(C)OC(=O)Nc1ccccc1`, for which the Potency in assay [1] was 40 µM (active); in assay [2], 28.3 µM (active) and 39.9 µM (active). In addition, the Potency result in assay [3] and in assay [4] was “inactive” in each case.

As for `Clc1cccc(Cl)c1Cl`, in assay [1], the Potency is 35.2 µM (active) and inactive. Also, the Potency entry in assay [5], in assay [2], in assay [3] and in assay [4] was “inactive” throughout.

On to `CN(C)[C@@H]1C(=O)C(C(N)=O)=C(O)[C@@]2(O)C(=O)C3=C(O)c4c(O)cccc4[C@@](C)(O)[C@H]3C[C@@H]12`, for which the Potency entry in assay [1], in assay [3] and in assay [4] was “inactive” each time.

`CCC(C)(CC)c1cc(NC(=O)c2c(OC)cccc2OC)on1`: the Potency in assay [1] was 40 µM (active) and 68.3 µM (active); in assay [5], 35.7 µM (active) and 34.2 µM (active); in assay [4] it was 799 nM (active) and 1.93 µM (active). Also, the Potency result in assay [3] is “inactive”.

With `c1ccc2c(c1)Oc1ccccc1O2`, the Potency entry in assay [1], in assay [5], in assay [3] and in assay [4] was “inactive” throughout.

For `Oc1ccccc1Cl`, the Potency entry in assay [1], in assay [5], in assay [3] and in assay [4] was “inactive” each time.

With `C=C(C)CCl`, the activity change, negative = inhibition was 3.29% [at 10.5 µM] (inactive) in assay [1] and -9.56% [at 10.5 µM] (inactive) in assay [2]. The Potency entry in assay [5], in assay [3] and in assay [4] was “inactive” in each case.

In the case of `CC(C)N1C(=O)c2ccccc2NS1(=O)=O`, the Potency in assay [5] is 20 µM (active) and 17.8 µM (active). Further, the Potency entry in assay [2], in assay [3] and in assay [4] was “inactive” in each case.

With `O=S(=O)(c1ccc(Cl)cc1)c1cc(Cl)c(Cl)cc1Cl`, the Potency in assay [1] was 251 nM (active) and 252 nM (active); in assay [5], 28.3 µM (active). The Potency result in assay [3] and in assay [4] was “inactive” in each case.
